According to PubChem BioAssay AID1159580 (chemical genetic matrix, 2015):
Where “and” joins values, the source holds several entries; their conditions need not be identical. Equal entries are not always repeated. Out of some 5,500 compounds screened, about 2,000 (36%) were called active. Inconclusive results (about 18%) are left out. Rule as the data show it: active = normalized growth mostly below about 0.91 (no sharp cut-off); inconclusive = no clear call, values can overlap the other calls; inactive = mostly above about 0.92. This is one part of the list.

Assay: chemical genetic growth profiling, strain panel (AID 1159580);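 also: tested at 20 µM; growth read once vehicle control cultures reached saturation at 30 °C; 1 = growth at the plate median or of vehicle wells; lower values mean less growth of the strain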
Details: S. cerevisiae deletion strains, growth OD

Measured: normalized growth

CC(=O)Oc1ccc(/C=C/c2cc(OC(C)=O)cc(OC(C)=O)c2)cc1
active: locus YDR392W, strain spt3, hits give low values 0.668
inactive: locus YAL021C, strain ccr4, hits give low values 0.979 | locus YAL026C, strain drs2, hits give low values 0.984 | locus YAL030W, strain snc1, hits give low values 0.97 | locus YBL061C, strain skt5, hits give low values 0.976 | locus YBR009C, strain hhf1, hits give low values 0.962 | locus YBR021W, strain FUR4, hits give low values 0.96 | locus YBR023C, strain chs3, hits give low values 0.975 | locus YBR171W, strain sec66, hits give low values 0.978 | locus YBR229C, strain ROT2, hits give low values 0.997 | locus YBR231C, strain swc5, hits give low values 0.986 | locus YBR279W, strain paf1, hits give low values 0.978 | locus YCL011C, strain gbp2, hits give low values 0.972 | locus YCL016C, strain dcc1, hits give low values 0.98 | locus YCL029C, strain bik1, hits give low values 1.01 | locus YCL061C, strain MRC1, hits give low values 0.953 | locus YCL069W, strain vba3, hits give low values 0.984 | locus YCR088W, strain abp1, hits give low values 0.979 | locus YDL005C, strain med2, hits give low values 0.963 | locus YDL035C, strain GPR1, hits give low values 0.984 | locus YDL040C, strain nat1, hits give low values 0.963 | locus YDL074C, strain BRE1, hits give low values 0.982 | locus YDL101C, strain DUN1, hits give low values 0.993 | locus YDL134C, strain PPH21, hits give low values 0.97 | locus YDL185W, strain tfp1, hits give low values 1.02 | locus YDL192W, strain arf1, hits give low values 0.997 | locus YDR001C, strain nth1, hits give low values 0.987 | locus YDR069C, strain doa4, hits give low values 0.966 | locus YDR101C, strain arx1, hits give low values 0.987 | locus YDR137W, strain rgp1, hits give low values 0.925 | locus YDR159W, strain sac3, hits give low values 0.951 | locus YDR162C, strain NBP2, hits give low values 0.977 | locus YDR195W, strain ref2 0.985 | locus YDR297W, strain sur2, hits give low values 0.979 | locus YDR318W, strain mcm21, hits give low values 0.986 | locus YDR334W, strain swr1, hits give low values 0.981 | locus YDR335W, strain msn5, hits give low values 0.987 | locus YDR388W, hits give low values 1 | locus YDR502C, strain sam2, hits give low values 0.999 | locus YEL003W, strain gim4, hits give low values 0.969 | locus YEL037C, strain rad23, hits give low values 0.983 | locus YEL061C, strain CIN8 (second series), hits give low values 0.99 | locus YEL061C, strain CIN8, hits give low values 0.999 | locus YER015W, strain faa2, hits give low values 0.974 | locus YER016W, strain bim1, hits give low values 0.976 | locus YER110C, hits give low values 1.01 | locus YER111C, strain swi4, hits give low values 0.976 | locus YER155C, strain BEM2 (second series), hits give low values 0.924 | locus YER155C, strain BEM2, hits give low values 1.01 | locus YER167W, strain BCK2, hits give low values 0.991 | locus YFR010W, strain ubp6, hits give low values 0.985 | locus YGL078C, strain dbp3, hits give low values 0.996 | locus YGL086W, strain mad1, hits give low values 0.994 | locus YGL167C, strain pmr1, hits give low values 0.978 | locus YGL173C, strain kem1, hits give low values 0.961 | locus YGL227W, strain vid30, hits give low values 0.982 | locus YGL240W, strain doc1, hits give low values 0.942 | locus YGL248W, strain PDE1, hits give low values 0.974 | locus YGL253W, strain hxk2, hits give low values 0.973 | locus YGR135W, strain pre9, hits give low values 0.977 | locus YGR229C, strain SMI1, hits give low values 1.01 | locus YGR252W, strain gcn5, hits give low values 0.951 | locus YHR013C, strain ard1, hits give low values 0.978 | locus YHR027C, strain rpn1, hits give low values 0.975 | locus YHR030C, strain SLT2, hits give low values 1.01 and 1.03 | locus YHR079C, strain IRE1 (second series), hits give low values 1 | locus YHR079C, strain IRE1, hits give low values 1.03 | locus YHR094C, strain hxt1, hits give low values 1 | locus YHR129C, strain ARP1, hits give low values 0.985 | locus YHR142W, strain chs7, hits give low values 0.968 | locus YHR200W, strain rpn10, hits give low values 1.01 | locus YIL066C, strain RNR3, hits give low values 0.965 | locus YIL073C, strain SPO22, hits give low values 1.04 | locus YIL125W, strain kgd1, hits give low values 1.02 | locus YIR030C, strain dcg1, hits give low values 0.99 | locus YJL092W, strain hpr5, hits give low values 0.977 | locus YJL095W, strain BCK1 (second series), hits give low values 0.983 | locus YJL095W, strain BCK1, hits give low values 0.962 and 0.998 | locus YJL115W, strain asf1, hits give low values 0.992 | locus YJL129C, strain trk1, hits give low values 0.978 | locus YJL134W, strain LCB3, hits give low values 1.01 | locus YJL154C, strain vps35, hits give low values 0.983 | locus YJL164C, strain tpk1, hits give low values 0.96 | locus YJL166W, strain qcr8, hits give low values 0.95 | locus YJL168C, strain set2, hits give low values 0.997 | locus YJL187C, strain SWE1 (second series), hits give low values 0.98 | locus YJL187C, strain SWE1, hits give low values 0.993 | locus YJR043C, strain POL32, hits give low values 0.979 | locus YJR066W, strain TOR1, hits give low values 0.972 | locus YJR075W, strain HOC1, hits give low values 0.985 | locus YKL009W, strain mrt4, hits give low values 1.04 | locus YKL068W, hits give low values 1 | locus YKL085W, strain MDH1 (second series), hits give low values 0.999 | locus YKL085W, strain MDH1, hits give low values 0.999 | locus YKL160W, strain elf1, hits give low values 0.959 | locus YKL190W, strain CNB1, hits give low values 1 | locus YKR001C, strain vps1, hits give low values 0.982 | locus YKR026C, strain gcn3, hits give low values 0.979 | locus YKR091W, strain srl3, hits give low values 0.983 | locus YLL001W, strain dnm1, hits give low values 0.966 | locus YLL026W, hits give low values 0.976 | locus YLL041C, strain sdh2, hits give low values 0.98 | locus YLR027C, strain aat2, hits give low values 0.979 | locus YLR039C, strain RIC1, hits give low values 0.928 | locus YLR058C, strain SHM2, hits give low values 0.99 | locus YLR102C, strain apc9, hits give low values 1.03 | locus YLR113W, strain HOG1, hits give low values 0.934 | locus YLR221C, strain rsa3, hits give low values 0.949 | locus YLR258W, strain gsy2, hits give low values 0.957 | locus YLR262C, strain YPT6 (second series), hits give low values 0.907 | locus YLR262C, strain YPT6, hits give low values 0.925 | locus YLR268W, strain sec22, hits give low values 0.999 | locus YLR320W, strain mms22, hits give low values 0.921 | locus YLR330W, strain CHS5, hits give low values 0.996 | locus YLR342W, strain FKS1 (second series), hits give low values 1.01 | locus YLR342W, strain FKS1, hits give low values 0.968 | locus YLR357W, strain rsc2, hits give low values 0.937 | locus YLR370C, strain arc18, hits give low values 0.981 | locus YLR371W, strain rom2, hits give low values 0.995 | locus YLR384C, strain iki3, hits give low values 0.959 | locus YLR418C, strain cdc73, hits give low values 0.889 | locus YML016C, strain PPZ1, hits give low values 0.999 | locus YML032C, strain rad52, hits give low values 1.01 | locus YML120C, strain ndi1, hits give low values 0.985 | locus YML124C, strain tub3, hits give low values 0.998 | locus YMR078C, strain ctf18, hits give low values 1.01 | locus YMR125W, strain sto1, hits give low values 0.974 | locus YMR129W, hits give low values 0.985 | locus YMR205C, strain PFK2, hits give low values 0.948 | locus YMR223W, strain ubp8, hits give low values 0.959 | locus YMR231W, strain pep5, hits give low values 0.965 | locus YMR263W, strain SAP30, hits give low values 0.988 | locus YMR307W, strain GAS1, hits give low values 1.16 | locus YNL067W, strain RPL9B, hits give low values 0.973 | locus YNL071W, strain lat1, hits give low values 0.952 | locus YNL153C, strain GIM3, hits give low values 0.989 | locus YNL183C, strain NPR1, hits give low values 0.935 | locus YNL209W, strain ssb2, hits give low values 0.984 | locus YNL233W, strain BNI4, hits give low values 0.948 | locus YNL248C, strain rpa49, hits give low values 0.961 | locus YNL250W, strain rad50, hits give low values 0.998 | locus YNL271C, strain bni1, hits give low values 1.02 | locus YNL298W, strain CLA4, hits give low values 0.989 | locus YNL307C, strain MCK1, hits give low values 0.977 | locus YNL322C, strain KRE1 (second series), hits give low values 0.964 | locus YNR049C, strain mso1, hits give low values 0.978 | locus YNR052C, strain pop2, hits give low values 0.981 | locus YOL006C, strain TOP1, hits give low values 0.883 | locus YOL012C, strain htz1 0.967 | locus YOL147C, strain pex11, hits give low values 1 | locus YOR001W, strain rrp6, hits give low values 0.96 | locus YOR061W, strain CKA2, hits give low values 1.01 | locus YOR069W, strain VPS5, hits give low values 1 | locus YOR070C, strain gyp1, hits give low values 0.959 | locus YOR080W, strain dia2, hits give low values 1.01 | locus YOR083W, strain WHI5, hits give low values 0.958 | locus YOR106W, strain vam3, hits give low values 0.988 | locus YOR136W, strain idh2, hits give low values 1.01 | locus YOR144C, strain elg1, hits give low values 1.01 | locus YOR184W, strain ser1, hits give low values 0.904 | locus YOR231W, strain MKK1, hits give low values 1 | locus YOR265W, strain rbl2, hits give low values 0.968 | locus YOR270C, strain vph1, hits give low values 0.919 | locus YOR290C, strain snf2, hits give low values 0.944 | locus YOR316C, strain cot1, hits give low values 1.02 | locus YPL051W, strain arl3, hits give low values 0.98 | locus YPL055C, strain LGE1, hits give low values 0.947 | locus YPL078C, strain atp4, hits give low values 0.963 | locus YPL106C, strain sse1, hits give low values 0.91 | locus YPL240C, strain hsp82, hits give low values 0.976 | locus YPL241C, strain CIN2, hits give low values 0.998 | locus YPL256C, strain CLN2, hits give low values 1.04 | locus YPR119W, strain clb2, hits give low values 1.01 | locus YPR141C, strain kar3, hits give low values 1.01 | locus YPR163C, strain tif3, hits give low values 0.994 | locus YPR167C, strain met16, hits give low values 1.02 | strain wtn01, hits give low values 1.01
